According to PubChem BioAssay (NCI):
Compounds without any hit were thinned out: in the full panel of roughly 83,000, 20% have a hit.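 Plates (96-well) were seeded with cells, treated with compound at one concentration, and incubated for 48 hours before percent growth was determined.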 Unmarked numbers belong to inactive results. Calls of active or inactive are those of the source. How the source made its calls: active means growth percent below 10; inactive means the rest.

Tested on: HL-60(TB) leukemia
Assay: NCI-60 one-dose screen, 48 h (100 = growth as untreated, 0 = no growth, -100 = all killed)
Settings: 10 µM unless noted

Row | Structure (SMILES) | growth
1 | O=c1c2c3c(sc2nc(N/N=C/c2ccc(Br)cc2)n1Cc1ccccc1)CCCC3 | 71.2%
2 | Oc1ccc(Cc2ccc(O)c3ncccc23)c2cccnc12 | 5.77% (active)
3 | C/C(=N/O)c1ccc(NC(=O)Cn2nc(-c3ccc(Cl)cc3)nc2N)cc1 | 94.7%
4 | Nc1ccc2c3c(cccc13)-c1ccccc1-2 | 4.53% (active)
5 | CCCCCCCCCCCCCC[n+]1cccc(C(N)=O)c1 | -55.9% (active)
6 | CS(=O)(=O)c1cccc(Nc2ncc3cc(-c4ccccc4Cl)ccc3n2)c1 | -8.46% (active)
7 | COc1cnc2c(c1)C(=O)c1c-2n(CCCNCCN2CCOCC2)c(=O)c2cc([N+](=O)[O-])ccc12 | -15.7% (active)
8 | Nc1nc(-c2ccnc(Cl)c2)nn1-c1nc2ccccc2s1 | 107%
9 | COc1ccc(S(=O)(=O)Nc2cc(/C=C\c3cc(OC)c(OC)c(OC)c3)ccc2OC)cc1 | -31.6% (active)
10 | O=C(OC[C@@H]1CO1)c1cccc2c(=O)c3ccccc3[nH]c12 | -51.4% (active)
11 | Clc1ccc([C@@H]2C[C@@H]3Cc4cc(Br)c5ccccc5c4N2O3)c(Cl)c1 | 54.3%
12 | CC(=O)N1CC(Nc2ccc(OC(F)(F)F)cc2)=CC1=O | -8.58% (active)
13 | CC1=NOCC(=O)N1 | 104%
14 | CCOc1c(OC)cc2c(c1O)C(=O)N[C@@H]1[C@@H](O)[C@@H](O)[C@H](O)C[C@@H]21 | 100%
15 | CCOc1ccc(C(C)=O)cc1NC(=O)c1cccc(-c2nnn(CC)n2)c1 | 7.31% (active)
16 | Nc1nc(-c2ccc(F)cc2)cc(-c2cnn(-c3ccccc3)n2)n1 | 101%
